Assay results as given in PubChem BioAssay (NCATS).
Records with an inconclusive call do not appear. Where a call stands in place of a potency, no number is given. Calls of active or inactive are those of the source. Calls come from the whole dose curve; as a rule, active = well fitted curve in the direction sought with a large enough effect; inconclusive = small, poorly fitted or top-dose-only effect, or another doubt; inactive = no such curve, though single readings can be large; an effect the other way counts as inactive or inconclusive.

How the values were obtained:
[1] = qHTS of pediatric cancer cell lines to identify multiple opportunities for drug repurposing: Primary screen for MG 63 (6-TG R) cells (AID 1347105); note: nearly all actives have a fitted effect of over 50% in size
In short: (§1)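 Readout: CellTiter-Glo luminescence, 48 h treatment. Controls DMSO (neutral) and bortezomib 2.3 µM final (positive). Potency and efficacy taken from primary-screen concentration-response curves.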

[2] = qHTS of pediatric cancer cell lines to identify multiple opportunities for drug repurposing: Primary screen for control Hh wild type fibroblast cells (AID 1347106); note: nearly all actives have a fitted effect of over 55% in size
In short: (§2)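 Viability after 48 h compound treatment at 37C, 500-1,000 cells/well, read as ATP luminescence with CellTiter-Glo. Primary screens used 11-point (MIPE, 0.78 nM-46 µM) or 8-point (NPC, 0.59 nM-46 µM) final concentrations; follow-up screens used 11-point dilutions.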

[3] = qHTS of pediatric cancer cell lines to identify multiple opportunities for drug repurposing: Primary screen for Rh41 cells (AID 1347108); note: nearly all actives have a fitted effect of over 70% in size
In short: as §1

[4] = qHTS of pediatric cancer cell lines to identify multiple opportunities for drug repurposing: Primary screen for Rh30 cells (AID 1347107); note: nearly all actives have a fitted effect of over 75% in size
In short: as §2

[5] = qHTS of pediatric cancer cell lines to identify multiple opportunities for drug repurposing: Confirmatory screen for SK-N-MC cells (AID 1347111);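 note: cells exposed to compound for 48 h before the readout; nearly all actives have a fitted effect of over 70% in size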
In short: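 SK-N-MC cells at 500-1,000 cells/well in growth media were pre-incubated 5 h, then exposed to compounds at 11-point dilutions for 48 h at 37 degrees C, 5% CO2. Viability was read as CellTiter-Glo luminescence.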

[6] = qHTS of pediatric cancer cell lines to identify multiple opportunities for drug repurposing: Confirmatory screen for DAOY cells (AID 1347114); note: nearly all actives have a fitted effect of over 65% in size
In short: (§3)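 Viability measured as metabolically active cells via CellTiter-Glo luminescence following 48 hours of compound exposure, 11-point dilutions in confirmatory testing. 500-1,000 cells/well plated 5 hours before dosing; controls were DMSO and 2.3 µM bortezomib.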

[7] = qHTS of pediatric cancer cell lines to identify multiple opportunities for drug repurposing: Confirmatory screen for NB-EBc1 cells (AID 1347115); note: nearly all actives have a fitted effect of over 45% in size
In short: as §2

[8] = qHTS of pediatric cancer cell lines to identify multiple opportunities for drug repurposing: Confirmatory screen for BT-37 cells (AID 1347117); note: nearly all actives have a fitted effect of over 55% in size
In short: as §2

[9] = qHTS of pediatric cancer cell lines to identify multiple opportunities for drug repurposing: Confirmatory screen for TC32 cells (AID 1347118); note: nearly all actives have a fitted effect of over 65% in size
In short: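 Luminescent CellTiter-Glo read-out of metabolically active TC32 cells after 48 h compound exposure. Primary: MIPE 11-point, 0.78 nM–46 µM; NPC 8-point, 0.59 nM–46 µM. Confirmatory: 11-point dilutions.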

[10] = qHTS of pediatric cancer cell lines to identify multiple opportunities for drug repurposing: Confirmatory screen for MG 63 (6-TG R) cells (AID 1347119); note: nearly all actives have a fitted effect of over 55% in size
In short: as §2

[11] = qHTS of pediatric cancer cell lines to identify multiple opportunities for drug repurposing: Confirmatory screen for control Hh wild type fibroblast cells (AID 1347121); note: nearly all actives have a fitted effect of over 70% in size
In short: as §2

[12] = qHTS of pediatric cancer cell lines to identify multiple opportunities for drug repurposing: Confirmatory screen for Rh41 cells (AID 1347123); note: nearly all actives have a fitted effect of over 60% in size
In short: as §2

[13] = qHTS of pediatric cancer cell lines to identify multiple opportunities for drug repurposing: Confirmatory screen for RD cells (AID 1347124);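 note: cells exposed to compound for 48 h before viability readout; nearly all actives have a fitted effect of over 65% in size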
In short: as §2

[14] = qHTS of pediatric cancer cell lines to identify multiple opportunities for drug repurposing: Confirmatory screen for BT-12 cells (AID 1347112); note: nearly all actives have a fitted effect of over 55% in size
In short: as §2

[15] = qHTS of pediatric cancer cell lines to identify multiple opportunities for drug repurposing: Confirmatory screen for NB1643 cells (AID 1347109); note: nearly all actives have a fitted effect of over 45% in size
In short: as §2

[16] = qHTS of pediatric cancer cell lines to identify multiple opportunities for drug repurposing: Confirmatory screen for SJ-GBM2 cells (AID 1347116); note: nearly all actives have a fitted effect of over 60% in size
In short: as §3

[17] = qHTS of pediatric cancer cell lines to identify multiple opportunities for drug repurposing: Confirmatory screen for LAN-5 cells (AID 1347113); note: nearly all actives have a fitted effect of over 65% in size
In short: as §2
Potency is the fitted concentration of half-maximal effect.

With COc1ccc(C2CC(c3ccccc3)=NN2c2ccc(S(N)(=O)=O)cc2)cc1 (stereo not drawn) the Potency [1] was “inactive”, the Potency [2] was “inactive” and the Potency [3] was “inactive”.

With N[C@@]1(C(=O)O)CS(=O)(=O)[C@H]2[C@H](C(=O)O)[C@H]21 the Potency [1] was “inactive”, the Potency [2] was “inactive” and the Potency [4] was “inactive”. The Potency [3] was “inactive”, the Potency [5] was 0.0465 µM (active) and the Potency [6] was “inactive”. For the same compound, the Potency [7] was “inactive”, the Potency [8] was 0.737 µM (active) and the Potency [9] was 0.0522 µM (active). For the same compound, the Potency [10] was 13.1 µM (active), the Potency [11] was “inactive” and the Potency [12] was “inactive”. The Potency [13] was “inactive”.

With Cc1ccccc1C(C(=O)NC1CCCCC1)N(C(=O)Cn1ccnc1C)c1cccc(F)c1 (stereo not drawn) the Potency [1] was “inactive”, the Potency [2] was “inactive” and the Potency [4] was “inactive”.

With CC(C(=O)O)c1ccc(-c2ccccc2)c(F)c1 (stereo not drawn) the Potency [1] was “inactive”.

With COc1ccc(-c2coc3cc(O)cc(O)c3c2=O)cc1 the Potency [1] was “inactive”, the Potency [4] was “inactive” and the Potency [3] was “inactive”. The Potency [5] was 1.04 µM (active), the Potency [14] was “inactive” and the Potency [6] was “inactive”. The Potency [7] was “inactive”, the Potency [8] was “inactive” and the Potency [9] was 1.04 µM (active). For the same compound, the Potency [10] was “inactive” and the Potency [11] was “inactive”.

With CO[C@H]1C[C@@H]2CC[C@@H](C)[C@@](O)(O2)C(=O)C(=O)N2CCCC[C@@H]2C(=O)O[C@H]([C@H](C)C[C@@H]2CC[C@H](OC(=O)C(C)(CO)CO)[C@H](OC)C2)CC(=O)[C@H](C)C=C(C)[C@@H](O)[C@@H](OC)C(=O)[C@H](C)C[C@H](C)C=CC=CC=C1C the Potency [2] was “inactive” and the Potency [3] was 14.8 µM (active).

With O=C(O)CCC1CCC(c2cc(F)ccc2F)(S(=O)(=O)c2ccc(Cl)cc2)CC1 (stereo not drawn) the Potency [1] was 9.35 µM (active), the Potency [2] was “inactive” and the Potency [4] was “inactive”. For the same compound, the Potency [3] was 5.9 µM (active), the Potency [15] was “inactive” and the Potency [5] was 20.8 µM (active). The Potency [14] was 26.1 µM (active), the Potency [7] was “inactive” and the Potency [16] was “inactive”. For the same compound, the Potency [8] was 16.5 µM (active), the Potency [9] was 20.8 µM (active) and the Potency [10] was “inactive”. The Potency [11] was “inactive” and the Potency [13] was “inactive”.

For COc1ccc(-c2cc(=O)c3c(O)cc(O)cc3o2)cc1O, the Potency [1] was “inactive”, the Potency [2] was “inactive” and the Potency [4] was “inactive”.

With CCS(=O)(=O)N1CC(CC#N)(n2cc(-c3ncnc4[nH]ccc34)cn2)C1 the Potency [3] was 18.7 µM (active).

In the case of C[C@]12CC[C@@H]3c4ccc(O)cc4C[C@@H](CCCCCCCCCS(=O)CCCC(F)(F)C(F)(F)F)[C@H]3[C@H]1CC[C@H]2O (stereo partly drawn), the Potency [1] is reported as “inactive” and the Potency [2] is reported as “inactive”.

In the case of COc1cc(N2CCC(N3CCN(C)CC3)CC2)ccc1Nc1ncnc(Nc2ccccc2S(=O)(=O)C(C)C)n1, the Potency [1] is reported as “inactive”, the Potency [2] is reported as “inactive” and the Potency [4] is reported as 5.26 µM (active). The Potency [3] was 5.26 µM (active).

In the case of CS(=O)(=O)N(Cc1ccco1)CC(O)Cn1c2ccccc2c2ccccc21 (stereo not drawn), the Potency [1] is reported as “inactive” and the Potency [2] is reported as “inactive”.

With O=C(N[C@@H](c1ccccc1)[C@@H]1CCCCN1)c1cccc(C(F)(F)F)c1Cl the Potency [1] was “inactive”, the Potency [2] was “inactive” and the Potency [4] was “inactive”.

In the case of COc1cc(N2CCC(N3CCN(C)CC3)CC2)ccc1Nc1ncc(Cl)c(Nc2ccccc2S(=O)(=O)C(C)C)n1, the Potency [2] is reported as 29.6 µM (active), the Potency [4] is reported as 1.05 µM (active) and the Potency [15] is reported as 1.04 µM (active). For the same compound, the Potency [5] was 0.657 µM (active), the Potency [17] was 0.185 µM (active) and the Potency [6] was 16.5 µM (active). The Potency [7] was 14.7 µM (active), the Potency [16] was 23.3 µM (active) and the Potency [8] was 14.7 µM (active). The Potency [9] was 1.85 µM (active), the Potency [10] was 0.827 µM (active) and the Potency [11] was 20.8 µM (active). For the same compound, the Potency [12] was 0.329 µM (active) and the Potency [13] was 1.04 µM (active).

For O=C1NC(=O)C(=Cc2cccc(C(F)(F)F)c2)S1, the Potency [1] was “inactive” and the Potency [3] was 23.5 µM (active).

For CC(C)[C@H](CO)Nc1nc(Nc2ccc(C(=O)O)c(Cl)c2)c2ncn(C(C)C)c2n1, the Potency [1] was “inactive”, the Potency [2] was “inactive” and the Potency [4] was “inactive”.

For CCOC(CN1C(=O)[C@](CC(=O)Nc2ccc(C)cc2)(NC(=O)Nc2ccc(C)cc2)c2ccccc21)OCC, the Potency [2] was “inactive” and the Potency [4] was “inactive”.

With O=C(O)c1ccc(-c2c[nH]c3ncc(-c4ccccc4)cc23)cc1C1CCCC1 the Potency [4] was “inactive”, the Potency [3] was “inactive” and the Potency [15] was “inactive”. For the same compound, the Potency [5] was 9.27 µM (active), the Potency [14] was “inactive” and the Potency [17] was “inactive”. The Potency [6] was “inactive”, the Potency [7] was “inactive” and the Potency [16] was “inactive”. The Potency [8] was “inactive”, the Potency [9] was “inactive” and the Potency [10] was “inactive”. For the same compound, the Potency [11] was “inactive”, the Potency [12] was “inactive” and the Potency [13] was “inactive”.
